Measurements published in PubChem BioAssay (Tox21).
Inconclusive results are not listed. The source made the active and inactive calls. Unless noted, calls follow the shape of the full dose curve.

Assays:
[1] = Nuclear factor erythroid 2-related factor 2/antioxidant responsive element (Nrf2/ARE) small molecule agonists: qHTS cell viability counter screen in human keratinocytes (AID 1919968; active = well fitted curve in the direction sought with a large enough effect in the repeat runs; an effect the other way counts as inactive or inconclusive; also: nearly all actives have a fitted effect of over 55% in size)
In short: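 KeratinoSens cells (HaCaT keratinocytes stably carrying an ARE-luciferase reporter) were seeded at 1,500 cells/well and rested 5 h at 37 C/5% CO2. They were then exposed to compounds in DMSO for 23 h. Viability was read by CellTiter-Fluor fluorescence after 1 h.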

[2] = Nuclear factor erythroid 2-related factor 2/antioxidant responsive element (Nrf2/ARE) small molecule agonists: luciferase reporter gene qHTS assay in human keratinocytes (AID 1919969); also: nearly all actives have a fitted effect of over 35% in size
[3] = target: Gonadotropin-releasing hormone receptor (Homo sapiens) (UniProt P30968); test: Human gonadotropin-releasing hormone receptor (GnRHR) small molecule agonists, calcium flux assay in GnRHR-HEK293 cells (AID 1920063); also: nearly all actives have a fitted effect of over 35% in size
Sequence of Gonadotropin-releasing hormone receptor (Homo sapiens) (P30968 whole entry, looked up): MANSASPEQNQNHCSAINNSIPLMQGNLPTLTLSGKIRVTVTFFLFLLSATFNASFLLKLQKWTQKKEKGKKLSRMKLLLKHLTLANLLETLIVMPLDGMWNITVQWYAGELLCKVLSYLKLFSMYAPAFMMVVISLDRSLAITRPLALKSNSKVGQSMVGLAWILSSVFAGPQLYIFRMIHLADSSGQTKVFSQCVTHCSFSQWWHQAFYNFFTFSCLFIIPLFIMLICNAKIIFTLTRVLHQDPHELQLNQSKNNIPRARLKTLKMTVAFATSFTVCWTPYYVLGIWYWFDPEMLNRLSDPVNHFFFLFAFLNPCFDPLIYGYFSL
In short: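 HEK293 cells stably expressing human GnRHR were plated 18 h at 37 °C, loaded with calcium dye 1 h at 37 °C, then given compound in agonist mode; fluorescence (Ex/Em 480/540) read kinetically for 3 min at 1 s intervals.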

[4] = target: KiSS-1 receptor (Homo sapiens) (UniProt Q969F8); test: Human kisspeptin (KISS1R) small molecule agonists, calcium flux assay in KISS1R-HEK293 cells (AID 1920064; active = well fitted curve in the direction sought with a large enough effect in the repeat runs; an effect the other way counts as inactive or inconclusive)
Sequence of KiSS-1 receptor (Homo sapiens) (Q969F8 whole entry, looked up): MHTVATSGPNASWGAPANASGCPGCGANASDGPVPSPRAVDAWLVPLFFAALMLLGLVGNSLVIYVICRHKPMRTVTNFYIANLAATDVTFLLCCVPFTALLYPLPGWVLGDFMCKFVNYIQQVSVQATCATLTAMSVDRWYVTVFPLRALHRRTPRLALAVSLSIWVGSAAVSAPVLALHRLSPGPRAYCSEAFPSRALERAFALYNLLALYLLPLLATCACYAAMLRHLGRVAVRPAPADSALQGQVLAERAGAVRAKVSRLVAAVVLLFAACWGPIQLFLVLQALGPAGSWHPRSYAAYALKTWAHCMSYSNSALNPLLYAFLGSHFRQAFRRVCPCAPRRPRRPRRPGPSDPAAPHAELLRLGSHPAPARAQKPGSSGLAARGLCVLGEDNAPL
In short: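 HEK293 cells stably expressing human KISS1R were plated 18 h at 37 °C, loaded with calcium dye for 1 h at 37 °C, then given compound by pin tool. Fluorescence (Ex/Em 480/540) was read kinetically for 3 min.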

[5] = G protein-coupled receptor (GPCR) small molecule agonists, calcium flux assay: HEK293 wild type cell line counter screen (AID 1920065)
In short: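 Cells were plated and cultured 18 h at 37 C/5% CO2, then loaded with calcium dye for 1 h at 37 C. Compounds in DMSO were pin-transferred in agonist mode, and fluorescence (Ex/Em 480/540) was read kinetically for 3 min at 1 s intervals.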

[6] = p53 small molecule agonists, cell-based qHTS assay with human liver microsomes (AID 1963577);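 also: p53 response element beta-lactamase reporter cells with liver microsomes plus NADPH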
In short: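 With metabolic activation: human liver microsomes (0.5 mg/mL final) plus NADPH (0.5 mg/mL final) added alongside compounds to p53RE-bla cells; 16 h 37 C exposure; beta-lactamase read by LiveBLAzer fluorescence.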

[7] = p53 small molecule agonists, cell-based qHTS assay with rat liver microsomes (AID 1963578)
In short: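 Metabolic activation by rat liver microsomes and NADPH, each 0.5 mg/mL final, added right after compounds to p53RE-bla reporter cells (4,000/well, plated 5 h earlier). 16 h at 37 C, then LiveBLAzer substrate for 2 h at room temperature in the dark; fluorescence read-out.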

[8] = p53 small molecule agonists, cell-based qHTS assay with human liver microsomes: qHTS cell viability counter screen (AID 1963579); also: nearly all actives have a fitted effect of over 45% in size
In short: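 Metabolic activation used human liver microsomes and NADPH, both 0.5 mg/mL final, over 16 hours at 37 C on p53RE-bla cells (4,000/well). Cytotoxicity measured by CellTiter-Glo luminescence, 30 min at room temperature.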

[9] = p53 small molecule agonists, cell-based qHTS assay with rat liver microsomes: qHTS cell viability counter screen (AID 1963580); also: nearly all actives have a fitted effect of over 45% in size
In short: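 HCT-116 p53RE-bla, 4,000 cells/well, 5 h pre-incubation; cpd + rat liver microsomes 0.5 mg/mL + NADPH 0.5 mg/mL (final); 16 h, 37 C; CellTiter-Glo, 30 min RT; luminescence.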

[10] = p53 small molecule agonists, cell-based qHTS assay (AID 1963582; active = well fitted activation curve with a large enough effect in the signal ratio in the repeat runs, not every such curve was filed as active; the % refers to the signal ratio)
In short: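 p53RE-bla beta-lactamase reporter cells rested 5 h at 37 C/5% CO2, then received compounds in DMSO by pin transfer and were incubated 16 h at 37 C. LiveBLAzer B/G FRET substrate was loaded for 2 h at room temperature before fluorescence reading.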

[11] = target: 5-hydroxytryptamine receptor 2A (Homo sapiens) (UniProt P28223); test: 5-hydroxytryptamine receptor 2A (HTR2A) small molecule antagonists, cell-based qHTS assay (AID 1963586); also: nearly all actives have a fitted effect of over 45% in size
Sequence of 5-hydroxytryptamine receptor 2A (Homo sapiens) (P28223 whole entry, looked up): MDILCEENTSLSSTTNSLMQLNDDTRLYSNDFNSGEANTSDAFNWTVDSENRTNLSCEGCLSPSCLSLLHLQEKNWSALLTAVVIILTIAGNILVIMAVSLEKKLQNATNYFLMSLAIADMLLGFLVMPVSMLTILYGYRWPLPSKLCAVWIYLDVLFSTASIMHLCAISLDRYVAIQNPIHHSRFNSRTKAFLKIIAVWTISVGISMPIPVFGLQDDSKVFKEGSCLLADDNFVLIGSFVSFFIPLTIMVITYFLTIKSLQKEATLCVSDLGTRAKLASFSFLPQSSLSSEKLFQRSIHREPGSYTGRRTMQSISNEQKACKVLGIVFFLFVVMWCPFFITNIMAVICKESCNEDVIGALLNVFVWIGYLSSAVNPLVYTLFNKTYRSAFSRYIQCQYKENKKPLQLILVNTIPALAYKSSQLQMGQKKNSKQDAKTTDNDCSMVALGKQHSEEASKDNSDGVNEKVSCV
In short: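 Antagonist-mode intracellular calcium assay: DOI (4 nM) added after 5 min compound pre-incubation at room temperature to dye-loaded HTR2A-CHO cells. Fluorescence followed for 3 min, sampled every second.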

[12] = target: 5-hydroxytryptamine receptor 2A (Homo sapiens) (UniProt P28223); test: 5-hydroxytryptamine receptor 2A (HTR2A) small molecule agonists, cell-based qHTS assay (AID 1963587); also: nearly all actives have a fitted effect of over 30% in size
In short: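 Kinetic calcium-flux fluorescence (2 min, 1 sec intervals) after compound addition in agonist mode. HTR2A-CHO cells were cultured 18 h, then dye-loaded 1 h at 37 C.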

[13] = target: Muscarinic acetylcholine receptor M1 (Homo sapiens) (UniProt P11229); test: Cholinergic receptor muscarinic 1 (CHRM1) small molecule antagonists, cell-based qHTS assay (AID 1963588); also: nearly all actives have a fitted effect of over 40% in size
Sequence of Muscarinic acetylcholine receptor M1 (Homo sapiens) (P11229 whole entry, looked up): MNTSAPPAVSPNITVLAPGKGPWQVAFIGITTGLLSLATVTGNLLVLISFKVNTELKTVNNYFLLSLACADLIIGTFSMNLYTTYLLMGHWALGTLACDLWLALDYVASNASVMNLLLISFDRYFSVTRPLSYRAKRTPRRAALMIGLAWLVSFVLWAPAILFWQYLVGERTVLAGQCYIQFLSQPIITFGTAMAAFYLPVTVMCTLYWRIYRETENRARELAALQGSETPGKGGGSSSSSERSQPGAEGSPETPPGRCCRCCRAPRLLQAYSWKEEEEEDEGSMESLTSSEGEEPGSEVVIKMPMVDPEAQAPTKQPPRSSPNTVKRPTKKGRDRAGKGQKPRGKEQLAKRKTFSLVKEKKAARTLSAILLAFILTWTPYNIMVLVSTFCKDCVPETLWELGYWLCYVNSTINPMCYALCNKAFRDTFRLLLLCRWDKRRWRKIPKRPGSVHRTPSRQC
In short: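 CHRM1-CHO calcium-flux assay, antagonist mode. Cells were seeded 18 h, dye-loaded 1 h at 37 C and given compound for 5 min at RT, then acetylcholine was added at 50nM. FDSS fluorescence was read 3 min; 15 concentrations, three runs.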

[14] = target: Muscarinic acetylcholine receptor M1 (Homo sapiens) (UniProt P11229); test: Cholinergic receptor muscarinic 1 (CHRM1) small molecule agonists, cell-based qHTS assay (AID 1963589); also: nearly all actives have a fitted effect of over 35% in size
In short: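 CHO cells stably expressing human CHRM1, seeded 18 h at 37 C/5% CO2, dye-loaded 1 h at 37 C, then given compound in agonist mode; intracellular calcium fluorescence read kinetically at 1 s intervals. Fifteen concentrations, three independent runs.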

[15] = cAMP Responsive Elements (CRE) small molecule agonists, cell-based qHTS assay (AID 1963590)
In short: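 CRE-bla HEK 293T cells in DMEM with 10% dialyzed FBS, NEAA, pyruvate and 25 mM HEPES were plated 18 h at 37 C/5% CO2, then exposed to compounds in DMSO for 3 h before LiveBLAzer B/G FRET substrate addition.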

[16] = cAMP Responsive Elements (CRE) small molecule antagonists, cell-based qHTS assay (AID 1963591; active = well fitted inhibition curve with a large enough effect in the signal ratio in the repeat runs, not every such curve was filed as active; the % refers to the signal ratio)
In short: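 CRE-bla HEK293T cells were plated 18 h at 37 °C/5% CO2, pinned with compound in DMSO, then stimulated with NKH477 at 0.25 uM final for 3 h. LiveBLAzer B/G FRET substrate was added and plates incubated 2 h at room temperature.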

[17] = target: Beta-2 adrenergic receptor (Homo sapiens) (UniProt P07550); test: Adrenergic beta2 receptor (ADRB2) small molecule antagonists, cell-based qHTS assay (AID 1963592); also: series mostly up to about 92 µM; nearly all actives have a fitted effect of over 50% in size
Sequence of Beta-2 adrenergic receptor (Homo sapiens) (P07550 whole entry, looked up): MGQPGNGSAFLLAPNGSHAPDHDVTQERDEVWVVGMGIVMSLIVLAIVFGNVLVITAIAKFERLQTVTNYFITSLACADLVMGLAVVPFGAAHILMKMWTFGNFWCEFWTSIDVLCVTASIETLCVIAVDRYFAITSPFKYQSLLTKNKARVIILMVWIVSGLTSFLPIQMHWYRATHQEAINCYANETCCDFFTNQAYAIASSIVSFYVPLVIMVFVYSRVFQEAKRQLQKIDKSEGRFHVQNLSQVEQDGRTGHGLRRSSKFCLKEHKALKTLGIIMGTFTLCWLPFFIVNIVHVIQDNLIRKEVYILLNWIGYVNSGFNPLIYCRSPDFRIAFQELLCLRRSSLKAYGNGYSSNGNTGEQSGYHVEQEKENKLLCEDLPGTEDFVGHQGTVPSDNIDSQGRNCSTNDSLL
In short: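 Cells (CHO, stable ADRB2 overexpression) incubated 18-20hr at 37C; compounds added from DMSO; agonist mix (1nM isoproterenol, 100uM IBMX, 25uM Ro-20-1724) added; 0.5hr RT; d2-cAMP and anti-cAMP-cryptate added; 1hr RT; 665/615 nm read.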

[18] = target: Beta-2 adrenergic receptor (Homo sapiens) (UniProt P07550); test: Adrenergic beta2 receptor (ADRB2) small molecule agonists, cell-based qHTS assay (AID 1963593);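 also: CHO cells stably overexpressing human ADRB2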
In short: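 CHO cells stably over-expressing ADRB2 were plated overnight at 37C, then dosed with compounds plus a stimulation mix containing 100uM IBMX and 25uM Ro-20-1724 for 0.5hr at room temperature. cAMP was measured by HTRF competition, 1hr.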

[19] = target: D(2) dopamine receptor (Homo sapiens) (UniProt P14416); test: Dopamine D2 receptor (DRD2) small molecule agonists, cell-based qHTS assay (AID 1963594); also: nearly all actives have a fitted effect of over 35% in size
Sequence of D(2) dopamine receptor (Homo sapiens) (P14416 whole entry, looked up): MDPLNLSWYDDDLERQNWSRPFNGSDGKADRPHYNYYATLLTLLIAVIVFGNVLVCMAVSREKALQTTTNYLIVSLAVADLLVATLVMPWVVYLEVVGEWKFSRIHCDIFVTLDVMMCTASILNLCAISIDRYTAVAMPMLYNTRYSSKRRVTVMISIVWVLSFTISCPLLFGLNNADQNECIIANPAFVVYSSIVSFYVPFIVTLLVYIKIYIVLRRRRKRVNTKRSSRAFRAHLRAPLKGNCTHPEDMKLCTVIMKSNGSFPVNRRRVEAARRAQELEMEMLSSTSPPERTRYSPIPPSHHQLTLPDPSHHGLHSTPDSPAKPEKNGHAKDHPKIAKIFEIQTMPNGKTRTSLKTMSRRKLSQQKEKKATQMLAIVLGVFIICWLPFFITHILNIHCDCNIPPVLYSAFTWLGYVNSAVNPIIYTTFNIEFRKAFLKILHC
In short: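 cAMP accumulation in DRD2-HEK293 cells measured by HTRF after 1 h detection; compounds added 10 min before NKH477 (200nM […]) forskolin-analogue stimulation, 30 min at room temperature, with Ro20-1724 present at 0.1 mM final.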

[20] = target: D(2) dopamine receptor (Homo sapiens) (UniProt P14416); test: Dopamine D2 receptor (DRD2) small molecule antagonists, cell-based qHTS assay (AID 1963595; active = well fitted inhibition curve with a large enough effect in the signal ratio in the repeat runs, with a control signal flat; the % refers to the signal ratio)
In short: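 HEK293 cells stably expressing DRD2, preincubated with 0.1 mM Ro20-1724 and compounds 10 min, were stimulated with 200 nM NKH477 plus 12 nM quinpirole for 30 min at room temperature; cAMP measured by HTRF (665/620 nm).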

Measured: Potency

CCC(=O)C(=O)CC
inactive: [1] | [2] | [3] | [4] | [5] | [6] | [7] | [8] | [9] | [10] | [11] | [12] | [13] | [14] | [15] | [16] | [17] | [18] | [19]

CCC(C(=O)OCCN1CCOC(c2ccccc2)C1C)c1ccccc1 (centres undefined)
inactive: [1] | [2] | [3] | [4] | [5] | [6] | [7] | [8] | [9] | [12] | [14] | [15] | [16] | [17] | [18] | [19] | [20]

Cn1c(=O)c2c(ncn2CC(O)CO)n(C)c1=O (centres undefined)
inactive: [1] | [2] | [3] | [4] | [5] | [6] | [7] | [8] | [9] | [15] | [16] | [17] | [19] | [20]

CCN1CCCC1CNC(=O)c1cc(S(=O)(=O)CC)c(N)cc1OC (centres undefined)
inactive: [1] | [2] | [3] | [4] | [5] | [6] | [7] | [8] | [9] | [13] | [14] | [15] | [17] | [18]

CCCCCCCCCCCC(C)=O
inactive: [1] | [2] | [3] | [4] | [5] | [6] | [7] | [8] | [9] | [10] | [11] | [12] | [13] | [14] | [15] | [16] | [17] | [18] | [19]

NS(=O)(=O)c1cc(-c2nn[nH]n2)c(NCc2cccs2)cc1Cl
inactive: [1] | [2] | [3] | [4] | [5] | [6] | [7] | [8] | [9] | [10] | [11] | [12] | [13] | [14] | [15] | [16] | [17] | [18] | [19]

CCCCCCCCCCCC[N+](C)(C)CC(=O)[O-]
inactive: [1] | [2] | [3] | [4] | [5] | [6] | [7] | [8] | [9] | [14] | [15] | [17] | [18] | [20]

CCCN(CCC)C(=O)C(CCC(=O)OCCCN1CCN(CCOC(=O)Cc2c(C)n(C(=O)c3ccc(Cl)cc3)c3ccc(OC)cc23)CC1)NC(=O)c1ccccc1 (centres undefined)
inactive: [1] | [2] | [3] | [4] | [5] | [6] | [7] | [8] | [9] | [12] | [14] | [17] | [19]
